# In all, about 81,000 sequences were measured (“one-hybrid fitness for binding parS DNA”: median about -0.17, highest 2% from about 0.51 on). The sample holds the highest values, similar sequences and a random draw of the others, so the mix is not that of the screen.
# B1: Caulobacter ParB omega fusion; a variant is named by its letters at X, in order, B8GW30 (parent)
# chain: MESVVVGEPGMSEGRRGLGRGLSALLGEVDAAPAQAPGEQLGGSREAPIEILQRNPDQPRRTFREEDLEDLSNSIREKGVLQPILVRPSPDTAGEYQIVAGERAWRAAQRAGLKTVPIMVRELDDLAVLEIGIIENVQRADLNVLEEALSYKVLMEKFERTQENIAQTIGKSXSHVANXMRLLXLPDEVQSYLVSGELTAXHARAIAAAADPVALAKQIIEGGLSVRETEALARKAPNLSAGKSKGGRPPRVKDTDTQALESDLSSVLGLDVSIDHRGSTGTLTITYATLEQLDDLCNRLTRGI
# Variants of: B1
# Test: one-hybrid fitness for binding parS DNA (scaled: cognate 1, non-cognate 0); higher = stronger binding
# Settings: with parS DNA site
# How it was run: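 On M9-minus-histidine containing 0.1 mM IPTG and 5 mM 3-AT, E. coli USO cells with a HIS3 reporter, site 19 bp from the promoter, grew 48 hours at 37°C to select Caulobacter ParB libraries randomised at four specificity codons. Plasmids from before and after were Illumina-sequenced, with three replicate libraries pooled and variants under 10 reads left out. Fitness is the log change in variant-to-wild-type read ratio, rescaled against cognate and non-cognate.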
row,Variant,one-hybrid fitness for binding parS DNA
1,PWNF,≤ 0.2
2,ATEL,≤ 0.2
3,REGS,≤ 0.2
4,FMKF,≤ 0.2
5,IDST,≤ 0.2
6,HFES,≤ 0.2
7,QITI,≤ 0.2
8,LTWC,≤ 0.2
9,ADCT,≤ 0.2
10,ENNV,≤ 0.2
11,DYSL,≤ 0.2
12,RMCY,0.509
13,RPCY,≤ 0.2
14,RCCY,0.526
15,RSCY,0.47
16,WWVS,≤ 0.2
17,TIHD,≤ 0.2
18,VITG,≤ 0.2
19,YPSN,≤ 0.2
20,RLIG,0.934
21,RLPP,≤ 0.2
22,RLIY,0.437
23,RLPH,≤ 0.2
24,RLIK,≤ 0.2
25,RLPG,0.755

row,Variant,one-hybrid fitness for binding parS DNA
1,NLNR,≤ 0.2
2,YYRR,≤ 0.2
3,VLMH,≤ 0.2
4,LVRM,≤ 0.2
5,KHKS,≤ 0.2
6,DGAP,≤ 0.2
7,RWTS,0.956
8,RWTC,0.79
9,RWTQ,≤ 0.2
10,RWTP,≤ 0.2
11,RWTY,0.37
12,RWTT,0.705
13,RWTH,≤ 0.2
14,RWTD,≤ 0.2
15,RWTR,≤ 0.2
16,RWTN,0.338
17,RWTF,≤ 0.2
18,RWTG,0.824
19,SCKV,≤ 0.2
20,RMTE,≤ 0.2
21,EKPG,≤ 0.2
22,PAYN,≤ 0.2
23,HTMF,≤ 0.2
24,AKDP,≤ 0.2
25,FKSC,≤ 0.2

row,Variant,one-hybrid fitness for binding parS DNA
1,TTMG,≤ 0.2
2,PSRP,≤ 0.2
3,QMFV,≤ 0.2
4,YLKH,0.358
5,HKTR,≤ 0.2
6,KKHM,≤ 0.2
7,DLHA,≤ 0.2
8,RPHA,≤ 0.2
9,RCHA,0.626
10,NAHA,≤ 0.2
11,RGHA,0.238
12,RLHA,0.592
13,RAHA,0.613
14,RDHA,≤ 0.2
15,RNHA,0.438
16,RSHA,0.592
17,RWHA,0.378
18,LRPS,≤ 0.2
19,RCFW,0.256
20,MCTC,≤ 0.2
21,CVPM,≤ 0.2
22,SGES,≤ 0.2
23,ADNQ,≤ 0.2
24,SFPL,≤ 0.2
25,TQVG,≤ 0.2

row,Variant,one-hybrid fitness for binding parS DNA
1,TFSM,≤ 0.2
2,PVIS,≤ 0.2
3,DMHA,≤ 0.2
4,DTHA,≤ 0.2
5,RHHA,0.526
6,PFHA,≤ 0.2
7,NTHA,≤ 0.2
8,RFHA,0.53
9,RTHA,0.61
10,AFHA,≤ 0.2
11,RMHA,0.603
12,VHWV,≤ 0.2
13,CRAC,≤ 0.2
14,QHLA,≤ 0.2
15,DKPG,≤ 0.2
16,IKTN,≤ 0.2
17,AQFC,≤ 0.2
18,TGAE,≤ 0.2
19,RVFK,≤ 0.2
20,RVAG,0.999
21,RVAY,0.464
22,RVAM,0.329
23,RVFP,≤ 0.2
24,RVFG,0.993

# Reference: a collection of fitness landscapes (doi:10.1016/j.celrep.2020.107928)
